Data as given in PubChem BioAssay (NCI).
About 83,000 compounds went through this panel and 20% of them were active in at least one assay; those are over-represented in the sample as a whole.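 Values shown are percent growth following 48 h exposure of cells in 96-well plates to a single concentration of compound; below 10 was considered active.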 Values without a mark were called inactive. Calls of active or inactive are those of the source.

These molecules were tested on RXF 393 renal (assay: NCI-60 one-dose screen, 48 h (100 = growth as untreated, 0 = no growth, -100 = all killed)). Details: 10 µM unless noted.

Structure (SMILES) | growth
COc1cc(/C=C/C(=O)c2ccc(NC(=O)COc3cccc4cccnc34)cc2)cc(OC)c1OC | 86.7%
O=C(Nc1cccc(Cl)c1)Nc1nc2ccc([N+](=O)[O-])cc2s1 | -26.4% (active)
O=C(NNc1nc2cc(F)cc(F)c2n2cccc12)c1ccncn1 | 18.8%
C[C@H]1[C@H](C)CC[C@]2(COC(=O)c3cccnc3)CC[C@]3(C)C(=CC[C@@H]4[C@@]5(C)CCCNC(C)(C)[C@@H]5CC[C@]43C)[C@H]12 | 81.9%
CN1CCN(c2ccc(NC(=O)Nc3ccc4c(ccn4-c4cccc(C(N)=O)n4)c3)cc2C(F)(F)F)CC1 | -12.9% (active)
COc1ccc(OC)c([C@H]2c3[nH]c4ccccc4c3C[C@H]3C(=O)N(CCCCCCC(=O)NO)CC(=O)N23)c1 | 107%
CS(=O)c1nccc(-c2c(-c3ccc(F)c(OCc4ccccc4)c3)nc3sccn23)n1 (stereo not drawn) | 96.6%
CC(=O)NC(C)(C)C(=O)N1CCC[C@H]1C(=O)NC(C)(C)C(=O)N[C@@H](C)C(=O)NC(C)(C)C(=O)N[C@@H](C)C(=O)N[C@@H](CCC(N)=O)C(=O)NC(C)(C)C(=O)N[C@H](C(=O)NC(C)(C)C(=O)NCC(=O)N[C@@H](CC(C)C)C(=O)NC(C)(C)C(=O)N1CCC[C@H]1C(=O)N[C@H](C(=O)NC(C)(C)C(=O)NC(C)(C)C(=O)N[C@@H](CCC(N)=O)C(=O)N[C@@H](CCC(N)=O)C(=O)N[C@H](CO)Cc1ccccc1)C(C)C)C(C)C | 82.7% [4.25 µM]
C=C(C)[C@@H]1CC[C@]2(C(=O)NCCCN(CCC#N)CCC#N)CC[C@]3(C)[C@H](CC[C@@H]4[C@@]5(C)CCC(=O)C(C)(C)[C@@H]5CC[C@]43C)[C@@H]12 | 92.9%
O=C(CN1C(=O)S/C(=C\c2ccccc2)C1=O)Nc1ccc(C(=O)/C=C/c2cc3ccccc3nc2Cl)cc1 | 109%
N#Cc1c(-c2cccs2)cc(-c2cnccn2)nc1SCC(=O)NNC(=S)Nc1ccc(F)cc1 | 141%
CN1CCN(c2nc(-c3cnc4ccccc4n3)cc3ccccc23)CC1 | 23.9%
Cc1cc(O)c(=O)cc2c1C[C@H]1CC(C)(C)/C=C/C[C@]3(C)Oc4cc(=O)c(O)cc(C)c4C[C@H]3C[C@H](O)[C@@]1(C)O2 | 5.24% (active)
CC(C)=CCC[C@](C)(O)[C@H]1CC[C@]2(C)[C@@H]1CC[C@@H]1[C@@]3(C)CCC(NC(=O)c4ccccc4C(=O)O)C(C)(C)[C@@H]3CC[C@]12C (stereo partly drawn) | 101%
CN1CCN(c2ccc3c(C(N)=O)c(NC(=O)c4ccc(C(C)(C)C)cc4)sc3c2)CC1 | 81.8%
COc1ccc(-c2nc(SCC(C)C)nc(N/N=C\c3cccc([N+](=O)[O-])c3)c2C#N)cc1 | 18.1%
Cc1cc(F)cc(NS(=O)(=O)c2ccc(-c3cnc(C4CC4)o3)cc2)c1 | -3.39% (active)
C/C(=N\NC(=O)CSc1nc2sc3c(c2c(=O)n1-c1ccccc1)CCC(C)C3)c1ccc(Cl)cc1 (stereo not drawn) | -23.3% (active)
COc1ccc(NC(=O)[C@H](C)N)cc1C(=O)Nc1cccc(-c2cc(=O)c3c(OC)c(OC)c(OC)cc3o2)c1 | 71.9%
CC[C@H](C)[C@H]1NC(=O)[C@@H]([C@H](O)C(C)C)NC(=O)[C@@H](C)N(C)C(=O)[C@H](C)N(C)C(=O)[C@H](CC(C)C)NC(=O)[C@H](CC(C)C)N(C)C(=O)[C@H](C)N(C)C1=O | -17.8% (active)
IP(CCCSc1n(Cc2ccc3ccccc3c2)c(-c2ccccc2)c(-c2ccccc2)[n+]1Cc1ccc2ccccc2c1)(c1ccccc1)(c1ccccc1)c1ccccc1 | 99.7%
N/C(=N\OC(=O)CSc1nc2ccccc2s1)c1ccc(Cl)cc1 | 122%
CC(=O)NC(C)(C)C(=O)N[C@@H](C)C(=O)NC(C)(C)C(=O)N[C@@H](C)C(=O)NC(C)(C)C(=O)N[C@@H](C)C(=O)N[C@@H](CCC(N)=O)C(=O)NC(C)(C)C(=O)N[C@H](C(=O)NC(C)(C)C(=O)NCC(=O)N[C@@H](CC(C)C)C(=O)NC(C)(C)C(=O)N1CCC[C@H]1C(=O)N[C@H](C(=O)NC(C)(C)C(=O)NC(C)(C)C(=O)N[C@@H](CCC(N)=O)C(=O)N[C@@H](CCC(N)=O)C(=O)N[C@H](CO)CC1CCCCC1)C(C)C)C(C)C | 55.8% [5 µM]
